# From PubChem BioAssay
# Most compounds without a hit are left out; they make up all but 3.1% or so of the library.
# HSP90 inh – blocks HSP90-mediated luciferase refolding in reticulocyte lysate | Rabbit reticulocyte lysate, luciferase refolding luminescence, 3 h | inhibition, % at 5.6 µM | 290,000 tested, 0.91% active;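 active = inhibition above the screen-wide mean plus 3 SD, computed separately per campaign, cut at about 16% in these data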;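 note: 0% = DMSO wells and 100% = 60 µM geldanamycin wells; inhibitors lower the luminescence because luciferase stays unfolded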
# HSF1 inhib – HSF1 inhibition; NIH3T3-HGL HSE-luciferase, MG132-induced, luminescence 8 h; hits give low values; activity change, negative = inhibition, % at 7.5 µM (by protocol); 300,000 tested, 0.77% active; AID 2098;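 active = more than half of replicate wells show activity change below -50%, luminescence cut by over half; inconclusive = some wells, but at most half, below -50%; inactive = no replicate well below -50%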;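 note: luciferase reports HSF-1 transcriptional activity via heat shock element; 0% = median of DMSO wells and -100% = zero luminescence signal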
# ARNT TACC3 PPI – disrupts binding between human ARNT and TACC3. AlphaScreen His-ARNT PAS-B/GST-TACC3 binding, luminescence; TACC3 fragment carries E629A point mutation. inhibition, % at 9.99 µM. 390,000 tested, 0.66% active. AID 623870;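 active = mean inhibition of replicates at least 50% and at least half of replicates each reaching 50%; inconclusive = half or more replicates reach 50% but mean below 50%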;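 note: 0% = complete ARNT plus TACC3 wells and 100% = ARNT alone without TACC3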
# HSF-1 act – increases HSF-1 driven luciferase reporter signal; NIH3T3-HGL HSF-1 luciferase reporter, MG132, 8 h; 100% = twice DMSO control signal; activation, % at 9 µM; 300,000 tested, 1.7% active;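 active = mean replicate activation of at least 50% with a set share of replicates each reaching 50%; inconclusive = only one of those two conditions met; inactive = mean below 50% and too few replicates reaching it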;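 note: 0% = median of the neutral control wells and 100% = twice that signal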
# HIF activator – HIF pathway transcriptional activation; activation, % at 7.5 µM (by protocol); 300,000 tested, 0.32% active; U2OS HRE-luciferase reporter, luminescence; normalized: DMSO 0%, desferrioxamine 100%; AID 1910;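 active = mean activation of at least 10% of the iron chelator positive control signal, with at least half of replicates also reaching 10%; inconclusive = mean and replicate majority disagree about reaching 10%; inactive = mean and most replicates under 10%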
# Numbers without * were called inactive; u = inconclusive; x = no result given.
SMILES,HSP90 inh,HSF1 inhib,ARNT TACC3 PPI,HSF-1 act,HIF activator
CCOC(=O)C1=C(CN2CCN(C(=O)c3ccco3)CC2)NC(=O)NC1c1ccc(OC)cc1 (stereo not given),1,-88*,-2,-91,0
CCCCN(C(=O)c1ccc([N+](=O)[O-])s1)c1c(N)n(CCCC)c(=O)[nH]c1=O,x,-62*,-5,-70,0
O=C(Cc1ncc(C(F)(F)F)cc1Cl)NC1CC1,0,-1,0,1,0
COc1ccc(NC(=O)Nc2ccc3c(c2)C(=O)N([C@@H](C)CO)C[C@H](C)[C@H](CN(C)C(=O)Nc2ccccc2)O3)cc1,x,x,-3,x,x
CC1(C)Cc2nc3[nH]c(=S)n(-c4ccccc4)c(=O)c3cc2CO1,1,-62*,15,-72,0
COc1ccc(-c2cc(C(=O)Nc3ccc(S(=O)(=O)Nc4ncccn4)cc3)c3ccccc3n2)cc1,2,11,6,21,0
O=C(COC(=O)c1ccccc1SCC(=O)N1CCCC1)NC1CCS(=O)(=O)C1 (stereo not given),x,-71*,-1,-78,0
Cc1ccc(S(=O)(=O)Nc2nc3ccccc3nc2NCc2ccco2)cc1,-1,44,10,68*,3
CCOC(=O)Cn1c(CCC(=O)O)ccc1-c1ccc(F)cc1,-2,-77*,x,-82,0
CCc1cccc(CC)c1NC(=S)N1CCn2cccc2C1c1cccnc1 (stereo not given),5,-55*,5,-65,-1
C[C@H](CO)N1C[C@H](C)[C@@H](CN(C)Cc2ccc(Cl)c(Cl)c2)OCCCC[C@H](C)Oc2ccc(NC(=O)Nc3ccccc3)cc2C1=O,x,x,-1,x,x
Cc1ccc2c(c1)C(=NC1CCCCC1)c1cc3ccccc3nc1-2,-3,44,5,60*,3
C[C@@H]1CCCCO[C@@H](CN(C)CC2CCCCC2)[C@H](C)CN([C@H](C)CO)C(=O)c2cc(NC(=O)Nc3cccc4ccccc34)ccc2O1,x,x,18,x,x
CC(C)(C)c1ccc(OCC(=O)N/N=C/C2CC=CCC2)cc1 (stereo not given),-1,-8,25*,-9,0
N#C/C(=C/c1cccc(C(F)(F)F)c1)c1nc(CCN2C(=O)c3ccccc3C2=O)cs1,-4,-59*,2,-65,0
C[C@H](CO)N1C[C@H](C)[C@@H](CN(C)C(=O)Nc2cccc(F)c2)Oc2ncc(C3=CCCCC3)cc2C1=O,x,x,2,x,x
C[C@H](CO)N1C[C@H](C)[C@H](CN(C)Cc2ccc(C(=O)Nc3ccccc3N)cc2)Oc2ccc(NC(=O)CCC(F)(F)F)cc2C1=O,x,x,-7,x,x
CC(=O)c1ccc(NC(=O)C2CCN(S(=O)(=O)c3cccc4cccnc34)CC2)cc1,0,-62*,2,-69,x
CCN(CC)CCn1c(NC(=O)c2ccc(C(F)(F)F)cc2)nc2ccccc21,2,x,-4,x,0
CC(C)C#Cc1ccc2c(c1)O[C@@H](CN(C)C)[C@H](C)CN([C@@H](C)CO)S2(=O)=O,x,x,4,x,x
CS(=O)(=O)N1N=C(c2ccc(Br)cc2)CC1c1cccs1 (stereo not given),0,28,-5,52*,2
Cc1cc(C)cc(NC(=O)CN(C)S(=O)(=O)c2cnc[nH]2)c1,3,32,-10,80*,0
C[C@@H]1CN([C@H](C)CO)C(=O)c2cc(C#CC3CCCC3)cnc2O[C@H]1CN(C)C(=O)c1ccncc1,x,x,2,x,x
O=C(CSc1ncccn1)N1CCc2ccccc2C1,-1,-2,6,12,0
O=C(CNC(=O)c1cccs1)N/N=C/c1ccc(O)cc1O,0,1,70*,6,0
SMILES,HSP90 inh,HSF1 inhib,ARNT TACC3 PPI,HSF-1 act,HIF activator
CCCC(=O)NC(c1ccc(Cl)cc1Cl)c1ccc2cccnc2c1O (stereo not given),13,-41,3,-31,74*
C[C@H](CO)N1C[C@H](C)[C@@H](CN(C)S(=O)(=O)c2ccccc2)OCCCC[C@H](C)Oc2ccc(NC(=O)Nc3ccc(F)cc3)cc2C1=O,x,x,13,x,x
COc1cc(/C=C(\C#N)C(=O)c2ccc(O)c(O)c2)cc(I)c1O,x,x,51*,x,x
O=C(Cc1ccccc1)N/N=C/c1cc(Br)cc(Br)c1O,16*,-2,2,8,-11
CCC1CCCCN1C(=O)c1cc2c(=O)n3cccc(C)c3nc2s1 (stereo not given),0,-64*,-1,-68,-13
O=Cc1ccc(-c2cccc(C(=O)O)c2)o1,-2,7,-2,-17,0
O=C(CC(F)(F)F)N1C[C@@H]2[C@H](c3ccccc31)[C@H](CO)N2C(=O)C1CCOCC1,x,x,-3,x,x
OC12CCCCC1C(c1ccc3c(c1)OCO3)N(Cc1cccc(F)c1)CC2 (stereo not given),-1,2,0,30,0
CO[C@@H]1CN(C)C(=O)c2cc(NC(=O)NC(C)C)ccc2OC[C@H](C)N(Cc2cncnc2)C[C@@H]1C,x,x,-8,x,x
CNC(=O)C[C@H]1CC[C@@H]2[C@H](COc3ccc(NC(=O)Nc4ccc(C)cc4)cc3C(=O)N2C)O1,x,x,-21,x,x
OCCN1CCN(Cc2cc(Br)cc(Br)c2O)CC1,-3,-3,-27,-9,0
O=C(/C=C/c1ccc(Cl)cc1Cl)Nc1cccc(S(=O)(=O)NC2=NCCC2)c1,-2,24,-5,63*,0
Cc1nnc2sc(SCC(=O)N3CCC(C)CC3)nn2c1=O,1,-7,63*,3,0
CC(C)NC(=O)Nc1ccc2c(c1)C(=O)N([C@@H](C)CO)C[C@@H](C)[C@H](CN(C)Cc1ccncc1)O2,x,x,-1,x,x
Cc1cccc(NC(=O)/C=C/c2ccc(Cl)cc2)n1,3,36,-2,67*,3
N/C(=N\N=C\c1ccc(O)cc1)c1nonc1N,0,12,-1,16,2
CC(C)(CNC(=O)/C=C/c1ccc(F)cc1)CNC(=O)/C=C/c1ccc(F)cc1,1,61,-2,76*,1
Cc1cc([N+](=O)[O-])nn1CC(=O)N/N=C/c1ccccc1O,10,-3,68*,-14,2
Nc1nnnn1CC(=O)N/N=C/c1cc([N+](=O)[O-])ccc1O,0,-9,67*,-1,-1
Cc1ccc(N=C2NC(=O)/C(=C/c3cccn3C)S2)cc1C,3,29,x,54*,4
Cc1cc([N+](=O)[O-])cc(/C=N\NC(=O)C2COc3ccccc3O2)c1O (stereo not given),2,-2,43*,-9,3
c1ccc(CSc2ncnc3sccc23)cc1,4,-7,-9,1,0
O=C(COc1nsnc1N1CCOCC1)N/N=C/c1ccccc1O,-4,-6,59*,3,2
COc1ccc(NC(=O)c2cc3ccccc3cc2OC)cc1,-1,17,-11,36,3
CNC(=O)C[C@@H]1CC[C@H]2[C@H](COc3ccc(NC(=O)Cc4cccs4)cc3C(=O)N2C)O1,x,x,-3,x,x
COc1ccccc1NC(=O)c1cnc(SCC(=O)NCC2CCCO2)n(C)c1=O (stereo not given),x,164,-3,171*,1
CO[C@@H]1CN(C)C(=O)c2ccc(NC(=O)Nc3ccccc3F)cc2OC[C@@H](C)N(S(=O)(=O)CC(F)(F)F)C[C@H]1C,x,x,7,x,x
